From PubChem BioAssay AID1053205 (Broad Institute, 2014)
Potency and affinity values are given separately. Inconclusive results are not listed. A call without a number means that no potency is given here. Active and inactive are the calls of the source.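 Rule for the calls: active = compounds lowering the FRET ratio whose fitted half-maximal concentration is at most twice their top tested dose; inconclusive = flat partial drop between 30 and 70 percent, or bad fit; inactive = the rest.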

Target: Voltage-dependent L-type calcium channel subunit alpha-1D (Homo sapiens) (UniProt Q01668)
Assay: inhibitors of CaV1.3 ICDI-IQ binding, dose response, cell-based, HEK293, YFP-IQ/CFP-ICDI FRET, cherry-picks (AID 1053205)

Voltage-dependent L-type calcium channel subunit alpha-1D (Homo sapiens), sequence (Q01668 whole entry, looked up): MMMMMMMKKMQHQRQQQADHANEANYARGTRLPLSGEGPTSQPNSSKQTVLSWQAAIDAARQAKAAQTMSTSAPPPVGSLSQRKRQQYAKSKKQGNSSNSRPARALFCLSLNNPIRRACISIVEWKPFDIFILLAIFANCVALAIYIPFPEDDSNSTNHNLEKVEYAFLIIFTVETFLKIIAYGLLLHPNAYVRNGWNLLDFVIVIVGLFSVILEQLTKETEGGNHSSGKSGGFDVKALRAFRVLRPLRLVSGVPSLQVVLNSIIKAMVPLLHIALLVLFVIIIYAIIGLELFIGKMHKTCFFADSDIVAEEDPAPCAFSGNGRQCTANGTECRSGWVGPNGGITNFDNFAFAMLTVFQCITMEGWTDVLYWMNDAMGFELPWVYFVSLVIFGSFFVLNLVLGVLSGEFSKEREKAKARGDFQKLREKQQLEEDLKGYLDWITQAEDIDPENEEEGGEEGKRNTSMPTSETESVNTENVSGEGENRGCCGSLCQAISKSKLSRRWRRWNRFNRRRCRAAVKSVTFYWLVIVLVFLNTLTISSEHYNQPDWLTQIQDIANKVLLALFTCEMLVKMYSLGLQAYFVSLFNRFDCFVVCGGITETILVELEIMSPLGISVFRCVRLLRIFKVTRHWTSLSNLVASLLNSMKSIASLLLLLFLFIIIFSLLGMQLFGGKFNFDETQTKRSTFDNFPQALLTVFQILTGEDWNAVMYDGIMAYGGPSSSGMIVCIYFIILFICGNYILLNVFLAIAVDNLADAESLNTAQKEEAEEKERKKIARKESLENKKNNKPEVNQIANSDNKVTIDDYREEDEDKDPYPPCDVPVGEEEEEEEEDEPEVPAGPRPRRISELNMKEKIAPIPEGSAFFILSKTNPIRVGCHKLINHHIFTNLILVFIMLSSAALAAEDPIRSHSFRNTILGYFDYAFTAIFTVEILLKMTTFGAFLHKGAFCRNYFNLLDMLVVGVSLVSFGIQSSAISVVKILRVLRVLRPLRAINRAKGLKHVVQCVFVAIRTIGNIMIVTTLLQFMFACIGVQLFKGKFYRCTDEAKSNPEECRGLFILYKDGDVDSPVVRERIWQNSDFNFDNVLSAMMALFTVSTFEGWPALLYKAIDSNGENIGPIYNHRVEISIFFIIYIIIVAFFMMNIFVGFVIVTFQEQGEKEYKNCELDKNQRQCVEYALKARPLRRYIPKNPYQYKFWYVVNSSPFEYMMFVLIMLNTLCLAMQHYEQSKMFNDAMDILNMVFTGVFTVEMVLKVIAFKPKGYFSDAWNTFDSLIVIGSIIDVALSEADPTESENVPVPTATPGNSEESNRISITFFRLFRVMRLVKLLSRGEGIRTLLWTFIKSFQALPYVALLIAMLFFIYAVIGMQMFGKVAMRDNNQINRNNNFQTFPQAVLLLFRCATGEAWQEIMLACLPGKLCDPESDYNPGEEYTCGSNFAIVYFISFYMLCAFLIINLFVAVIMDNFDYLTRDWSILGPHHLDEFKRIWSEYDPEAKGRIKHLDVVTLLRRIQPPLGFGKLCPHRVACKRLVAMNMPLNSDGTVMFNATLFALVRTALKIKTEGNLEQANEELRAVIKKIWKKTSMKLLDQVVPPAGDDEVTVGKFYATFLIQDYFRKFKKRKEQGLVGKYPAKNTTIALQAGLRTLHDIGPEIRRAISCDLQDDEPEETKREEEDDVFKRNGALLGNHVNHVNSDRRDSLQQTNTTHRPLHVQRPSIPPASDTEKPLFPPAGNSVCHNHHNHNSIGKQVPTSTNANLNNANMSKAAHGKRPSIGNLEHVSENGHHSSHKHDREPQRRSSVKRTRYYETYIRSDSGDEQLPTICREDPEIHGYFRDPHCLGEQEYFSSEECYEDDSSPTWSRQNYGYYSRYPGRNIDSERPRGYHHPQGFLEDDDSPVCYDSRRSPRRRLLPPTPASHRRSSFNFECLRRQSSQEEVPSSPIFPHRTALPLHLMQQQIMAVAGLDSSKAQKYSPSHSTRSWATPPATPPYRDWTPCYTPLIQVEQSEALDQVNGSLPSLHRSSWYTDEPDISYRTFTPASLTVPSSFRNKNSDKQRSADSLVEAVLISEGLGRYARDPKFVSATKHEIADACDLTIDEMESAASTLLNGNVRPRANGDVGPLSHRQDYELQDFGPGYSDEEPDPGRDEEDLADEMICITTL

SMILES | outcome
CC(C)OP(=O)(O)NC(=O)c1ccccc1 | inactive
N#CC1=C(N)Oc2cc(O)ccc2C1c1ccc2c(c1)OCO2 (configuration not stated) | inactive
